# Cycloheximide cs: counter-screen for Shiga toxin inhibitors: cycloheximide protein synthesis inhibition | cell reporter, cycloheximide protein synthesis inhibition counterscreen | max response, % | 300,000 tested, 12% active; in the data active means max response mostly above about 13%, no sharp cut-off; inactive means mostly below about 14%; further: read at 38.3 µM for the half of the compounds with a filed dose; 0% is about no effect
# Vaccinia mCherry: inhibitors of vaccinia virus infection (mCherry reporter signal). Vaccinia virus mCherry reporter infection, fluorescence. Potency, µM (titrated, usually from 36.5 µM), without a hit: at the top dose activity change, negative = inhibition, usual class: inhibitors. 310,000 tested, 0.63% active. AID 720579; calls by dose curve; tested in A549 cells; further: potency means the concentration at half of the fitted maximal effect; on the % scale 0 is the no-effect control and ±100 the full control effect; nearly all actives have a fitted effect of over 35% in size
# LASV entry inh: blocks Lassa virus binding to or entry into cells. Lassa virus pseudotype entry inhibition, cell reporter. Potency, µM (doses to about 37.9 µM), without a hit: at the highest dose activity change, negative = inhibition, actives largely listed as inhibitors. 300,000 tested, 1.2% active. AID 540256; calls by dose curve; tested in HEK293 cells; further: potency means the concentration at half of the fitted maximal effect; on the % scale 0 is the no-effect control and ±100 the full control effect; nearly all actives have a fitted effect of over 50% in size
# Vaccinia Venus: vaccinia inhibition (Venus reporter); Vaccinia virus Venus reporter expression, fluorescence; Potency, µM (doses to about 36.5 µM), for inactives: at the highest dose activity change, negative = inhibition, actives largely listed as inhibitors; 330,000 tested, 0.46% active; AID 720580; calls by dose curve; tested in A549 cells; further: potency means the concentration at half of the fitted maximal effect; on the % scale 0 is the no-effect control and ±100 the full control effect; nearly all actives have a fitted effect of over 30% in size
# Shiga inhibitor: blocks Shiga toxin action in Vero cells. Vero cells, Shiga toxin protein synthesis inhibition reporter. inhibition, % at 38.7 µM. 290,000 tested, 9.2% active; in the data active means inhibition mostly above about 28%, no sharp cut-off; inactive means mostly below about 43%; further: 0% is about no effect
# MARV entry inh: Marburg virus entry inhibition | 300,000 tested, 1.8% active | Marburg virus pseudotyped entry inhibition, cell reporter | Potency, µM (titrated, usually from 37.8 µM), without a hit: at the top dose activity change, negative = inhibition, usual class: inhibitors; calls by dose curve; tested in HEK293 cells; further: potency means the concentration at half of the fitted maximal effect; on the % scale 0 is the no-effect control and ±100 the full control effect
# * marks the source's active call; other numbers are inactive results; i = inactive; ? = inconclusive; . = no result given; + = active, no number; [ ] = remark or other dose. The sample as a whole holds a higher share of hits than the screen did.
SMILES,Cycloheximide cs,Vaccinia mCherry,LASV entry inh,Vaccinia Venus,Shiga inhibitor,MARV entry inh
Nc1ccc(C(=O)N/N=C/c2c[nH]c3ccccc23)cc1,29*,.,.,.,51,.
CCOC(=O)c1[nH]c2ccc(Cl)cc2c1NC(=O)c1nonc1C,-2,.,-2%,.,17,9%
Cc1cc(N2CCN(C)CC2)nc2ccc(NC(=O)Nc3ccc(Cl)cc3)cc12,.,-12%,8%[46.1 µM],-6%,.,.
c1ccc(OCCN2CCOCC2)cc1,-2,.,.,.,0,.
FC(F)(F)c1ccccc1NC(=S)NN=C1CCCCCC1,33*,?,-28%[46.1 µM],-9%,32,-20%[46.1 µM]
Cc1ccc(C(=O)Nc2nc(-c3ccccn3)cs2)o1,23*,.,.,.,48*,.
O=C(Nc1cc(Br)ccc1O)C1CC(c2c(F)cccc2Cl)=NO1 (stereo not drawn),1,.,.,.,-1,.
CCOC(=O)c1[nH]nc(N)c1NC(=O)c1ccc(Cl)cc1Cl,27*,-15%,1%,-8%,22,-9%
O=C(CCN1C(=O)C2C3CCC(C3)C2C1=O)Nc1ccc([N+](=O)[O-])cc1 (stereo not drawn),4,i,8%,-2%,29,3%[46.1 µM]
CCCC(=O)Nc1ccc(C(=O)NCCc2ccc(F)cc2)cc1,24*,-13%,5%,6%,19,?
CCN=c1scc(C)n1/N=C/c1ccsc1,47*,i,-12%,-15%,104*,-1%
CN(CCC1CCCCO1)C(=O)CCc1nnc(CCCCc2ccccc2)o1 (stereo not drawn),17*,.,.,.,33,.
CC1C/C(=N\NC(N)=S)c2cc(Cl)ccc2S1 (stereo not drawn),-2,?,?,?,-12,13µM*
Cn1cccc1C(=O)OCc1csc(-c2ccccc2)n1,22*,0%,?,2%,77*,?
Cc1ccc(C(=O)NC(=S)NNS(=O)(=O)c2ccccc2)cc1,-2,-21%,?,-15%,-3,-11%[46.1 µM]
COc1ccccc1Nc1nnc(SCC(=O)N2CCCC2=O)s1,16,-14%,26%,6%,33,9%
O=C(NCCc1c[nH]c2ccccc12)c1ccc(F)cc1F,25*,-14%,-3%[46.1 µM],-17%,116*,?
COc1ccc2c(c1)c(=O)c(S(=O)(=O)c1ccc(C)c(C)c1)cn2CC(=O)Nc1ccccc1,.,-15%,3%[46.1 µM],-13%,.,?
CCS(=O)(=O)N1N=C(c2cccs2)CC1c1cc2cc(C)ccc2nc1Cl (stereo not drawn),32*,.,.,.,58,.
COc1ccc2c(C)cc(N3CCN(c4ccc(F)cc4)CC3)nc2c1,-3,-2%,1%,-11%,-5,?
CCc1ccccc1N(C)C(=O)c1cc2c(=O)oc3ccccc3c2s1,.,-9%,?,2.5µM*,.,8%[46.1 µM]
CC1CCCC/C1=N\NC(=S)Nc1ccccc1 (stereo not drawn),18*,.,.,.,30,.
O=C(O)c1ccc(N/N=C/c2cccc(F)c2)cc1,81*,-5%,?,4%,69*,10µM*
O=C(CCn1cnnn1)Nc1cc(C(F)(F)F)cc(C(F)(F)F)c1,.,-28%,-28%[46.1 µM],-13%,.,-27%[46.1 µM]
CCN(CC)c1ccc2cc(C(N)=O)c(=N)oc2c1,41*,?,23%,?,42,?
SMILES,Cycloheximide cs,Vaccinia mCherry,LASV entry inh,Vaccinia Venus,Shiga inhibitor,MARV entry inh
CCN1CCN(Cc2ccc(OC)c(OCc3ccccc3)c2)CC1,-1,.,13%,.,-5,?
COc1ccc2c(c1)c1c(c(=O)n(-c3cccc(Cl)c3)c(=O)n1CC(=O)NCC1CCCO1)n2C (stereo not drawn),.,-4%,11%[46.1 µM],-7%,.,.
CSc1c(SCc2ccccc2)cnn(-c2ccccc2)c1=O,2,i,5.2µM*,-28%,-12,28%
Cc1cccc(NC(=O)c2ccc(-n3cnc4cccnc43)cc2)c1C,.,-6%,25%[46.1 µM],-1%,.,.
CN(C)C(CNC(=O)Cc1cccc(C(F)(F)F)c1)c1ccco1 (stereo not drawn),-3,-6%,12%,-1%,19,4%[46.1 µM]
COc1ccc(-c2ccc(-c3cc(=O)oc4cc(C)cc(C)c34)cc2)cc1,24,.,.,.,+,.
Cc1ccc(NC(=O)N2CCC(CN3CCCCC3)CC2)c(Cl)c1,.,-1%,19%[46.1 µM],1%,.,.
COCCSc1ccccc1C(=O)Nc1ccc2c(c1)OCCO2,20,-14%,-5%,-17%,2,16%[46.1 µM]
CC(=O)OC1CC[C@]2(C)C(=CCC3C4CCC(C(C)CCCC(C)C)[C@]4(C)CCC32)C1 (stereo partly drawn),.,-3%,.,-7%,.,.
O=C(Nc1ccc2c(c1)CCCN2C(=O)c1ccccc1)c1ccccc1,22*,-3%,?,-27%,54*,?
CCOC(=O)c1cc(OC(=O)c2ccccc2F)n(-c2ccccc2)n1,.,2%,-9%[46.1 µM],10%,.,-5%[46.1 µM]
